# In PubChem BioAssay (NCATS):
# The source made the active and inactive calls. The call rests on the fitted dose curve; in most records, active means well fitted cell-killing curve with a large enough effect; inconclusive means small, poorly fitted or top-dose-only effect; inactive means flat fitted curve, though single readings scatter.
# Assay: Cell Viability - LYMP1-002 - Assay at 24 hr (AID 993)
# Details: LYMP1-002 lymphoblastoid cells viability; series mostly up to 92.2 µM; activity change, negative = cytotoxicity: at the top concentration
# Text: NIH Chemical Genomics Center [NCGC]
# NIH Molecular Libraries Screening Centers Network [MLSCN]
# National Institutes of Environmental Health Sciences [NIEHS]
# National Toxicology Program [NTP]
# We have developed a 1536-well cell-based assay for quantitative high throughput screening (qHTS) against a number of cell lines to determine in vitro cytotoxicity of small molecules. This particular assay uses a human lymphoblastoid cell line (LYMP1-002) purchased from Coriell Institute for Medical Research.
# NCGC Assay Protocol Summary:
# The CellTiter-Glo luminescent cell viability assay (Promega) is a homogeneous method to measure the number of viable cells in culture. The end point readout of this assay is based on quantitation of intracellular ATP, an indicator of metabolic activity, using the luciferase reaction. Luciferase catalyzes the oxidation of beetle Luciferin to oxyluciferin and light in the presence of ATP. The luminescent signal is proportional to amount of ATP present.
# Using the CellTiter-Glo luminescent cell viability assay, the amount of cellular ATP was measured in the lymphoblastoid cell line with complete culture medium following compound treatment for 24 hours. The assay was performed in opaque white Kalypsys 1536-well plates. In the screen, tetraoctylammonium bromide was used as positive control. Library compounds were measured for their ability to cause acute toxicity in the cell line, as reflected by a decrease in intracellular ATP levels, in a concentration-dependent manner. […] AC50 values were determined from concentration-response data modeled with the standard Hill equation.
# qHTS protocol for CellTiter Glo lymphoblastoid cellular assay
# [Step] [Parameter] [Value] [Description]
# 1. Reagent; 5 uL; 2500 lymphoblastoid cells/well
# 2. Time; 5 hr; 37 C incubation
# 4. Controls; 23 nL; Tetraoctylammonium bromide 6.4pM to 92 uM
# 5. Time; 24 hr; 37 C incubation
# 6. Reagent; 5 uL; CellTiter Glo reagent
# 7. Time; 30 min; Room Temperature
# 8. Detection; Luminescence; Viewlux plate reader
# Keywords: cell viability, cytotoxicity, lymphoblastoid cell line, luminescence, NTPHTS, NTPHTS_NCGC, NIEHS, DSSTox, MLSMR, MLSCN, NIH Roadmap, qHTS, NCGC
# On the % scale 0 is the no-effect control and ±100 the full control effect.
row,SMILES,"activity change, negative = cytotoxicity"
1,C=C(C)C(=O)OC,0.782% (inactive)
2,Clc1cc(Cl)cc(Cl)c1,0.274% (inactive)
3,C/C=C1\CC2C=CC1C2 (stereo not given),-2.51% (inactive)
4,O=Nc1ccc(NO)cc1,-10.8% (inactive)
5,O=C(O[C@@H](C(=O)O)[C@@H](OC(=O)c1ccccc1)C(=O)O)c1ccccc1,7.87% (inactive)
6,CCCCC(C=O)CC (stereo not given),-8.62% (inactive)
7,O=C(O)CNC(=O)c1ccc([N+](=O)[O-])cc1,3.4% (inactive)
8,Cc1cccc([N+](=O)[O-])c1C(=O)O,-0.63% (inactive)
9,CCOc1ccc(NC(C)=O)cc1N,0.805% (inactive)
10,NC(=O)/N=N/C(N)=O,1.23% (inactive)
11,Cc1ccc(C)c([N+](=O)[O-])c1,4.47% (inactive)
12,O=C(O)CCSSCCC(=O)O,4.89% (inactive)
13,CC(=O)CC(C)C,-1.34% (inactive)
14,O=C(O)c1ccc(Cl)cc1Cl,-3.47% (inactive)
15,CCC=O,1.87% (inactive)
16,c1ccc(Nc2ccccc2)cc1,4.24% (inactive)
17,C=C(C)C1CC=C(C)C(OC(C)=O)C1 (stereo not given),0.408% (inactive)
18,c1ccc2[nH]cnc2c1,1.44% (inactive)
19,CC/C(C)=N/O,-0.167% (inactive)
20,CCCCCCCCCCCCC1CO1 (stereo not given),-6.26% (inactive)

row,SMILES,"activity change, negative = cytotoxicity"
1,CCOC(C)(C)C,9.26% (inactive)
2,COc1ccc(OC)cc1,-3.27% (inactive)
3,Cc1ccccc1C(=O)O,-1.65% (inactive)
4,CC(=O)OCCC(C)C,5.36% (inactive)
5,COc1cccc2sc(N)nc12,0.0848% (inactive)
6,CC(=O)c1nccs1,6.61% (inactive)
7,O=C1OC(=O)c2cc([N+](=O)[O-])ccc21,0.588% (inactive)
8,Cc1ccc(C(C)(C)C)cc1,2.95% (inactive)
9,Cc1ccccc1C#N,5.51% (inactive)
10,[O-]/[N+](=N\O)c1ccccc1,-1.85% (inactive)
11,Cc1nc2ccc(Cl)cc2[nH]1,7.69% (inactive)
12,Cc1c(C(=O)O)cccc1[N+](=O)[O-],8.19% (inactive)
13,CCCCCCCN,1.03% (inactive)
14,CCCCCCC=O,-0.0551% (inactive)
15,CC(C=O)Cc1ccc(C(C)(C)C)cc1 (stereo not given),0.554% (inactive)
16,CC(C)N(C)C,2.96% (inactive)
17,Cc1cccc(C)c1,3.53% (inactive)
18,CCCCC(CC)COCC1CO1 (stereo not given),-0.626% (inactive)
19,COc1ccc(N)c(C)c1,-4.02% (inactive)
20,C=C(C)C(=O)OCC(C)O (stereo not given),-4.24% (inactive)
